Active and inactive are the calls of the source. How the calls were made is not given here. Where a SMILES comes first, the peptide text is derived from it. The star is where a group is joined. Cbz = O=C(OCc1ccccc1)*
Tested on: Aerobactin synthetase IucA (Klebsiella pneumoniae, hypervirulent)
Assay: IucA enzyme inhibition, biochemical, LOPAC library, absorbance readout (AID 1346212);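 further: 100% = no compound wells and 0% = no enzyme wells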
Settings: IucA enzyme assay, absorbance (OD) readout; stronger effect = lower value;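 tested at 8 µM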

SMILES | remaining activity
Nc1ccn([C@H]2CC[C@@H](CO)O2)c(=O)n1 | 121% (inactive)
C[N+](C)(C)CC=O | 101% (inactive)
NCCCNCCCCNCCCN | 108% (inactive)
CC(C)NCC(O)COc1ccc(COCCOC(C)C)cc1 (stereo not given) | 91.4% (inactive)
Fc1ccc(CN(C2=NCCN2)c2c(Cl)cccc2Cl)cc1 | 113% (inactive)
O=S(=O)(c1cccc2cnccc12)N1CCNCC1 | 121% (inactive)
CCCOC(=O)c1c(-c2ccccc2)nc(CC)c(C(=O)SCC)c1CCC | 106% (inactive)
CCOC(=O)Nc1ccc(NCc2ccc(F)cc2)nc1N | 97.8% (inactive)
NC(=NCc1ccc(Cl)c(Cl)c1)NC(=O)c1nc(Cl)c(N)nc1N | 105% (inactive)
CC(C)[C@H](NC(=O)OCc1ccccc1)C(=O)N[C@H](C=O)Cc1ccccc1 (Cbz-Val-Phe-aldehyde) | 106% (inactive)
CC(C)(C)NCC(O)COc1nsnc1N1CCOCC1 (stereo not given) | 109% (inactive)
CC(=O)c1ccc(S(=O)(=O)NC(=O)NC2CCCCC2)cc1 | 127% (inactive)
N[C@@H](Cc1ccc(O)c(I)c1)C(=O)O | 121% (inactive)
O=C(O)/C=C/C(O)c1ccc(Cl)cc1 (stereo not given) | 120% (inactive)
O=C(NCCNCC(O)COc1ccc(O)cc1)N1CCOCC1 (stereo not given) | 118% (inactive)
CC(C)(Sc1ccc(CCN(CCCCC2CCCCC2)C(=O)NC2CCCCC2)cc1)C(=O)O | 119% (inactive)
N[C@@H](Cc1c[nH]c2ccccc12)C(=O)O | 91.3% (inactive)
CN1CC(O)C(O)C(O)C1CO (stereo not given) | 105% (inactive)
C[C@]1(C2CCCC2)Cc2cc(OCC(=O)O)c(Cl)c(Cl)c2C1=O | 113% (inactive)
O=C1c2ccccc2-c2n[nH]c3cccc1c23 | 88.6% (inactive)

SMILES | remaining activity
COc1cc(=O)n(C)c2c(OCC(O)C(C)(C)O)cccc12 (stereo not given) | 108% (inactive)
Cc1nc(N=Nc2ccc(S(=O)(=O)O)cc2S(=O)(=O)O)c(COP(=O)(O)O)c(C=O)c1O | 106% (inactive)
O=c1[nH]c(=O)n([C@H]2C[C@H](O)[C@@H](CO)O2)cc1/C=C/Br | 123% (inactive)
Nc1c(C(=O)Nc2nnc(-c3ccccc3)s2)sc2nc3c(cc12)CCCCC3 | 109% (inactive)
CC(=O)O[C@H]1C(=O)[C@@]2(C)[C@H]([C@H](OC(=O)c3ccccc3)[C@]3(O)C[C@H](OC(=O)[C@H](O)[C@@H](NC(=O)c4ccccc4)c4ccccc4)C(C)=C1C3(C)C)[C@]1(OC(C)=O)CO[C@@H]1C[C@@H]2O | 94.8% (inactive)
N#C/C(=C\c1ccc(O)c(O)c1)C(=O)c1ccc(O)c(O)c1 | 79.7% (inactive)
NC(=S)NCCCC(N)C(=O)O (stereo not given) | 102% (inactive)
CN(Cc1cnc2nc(N)nc(N)c2n1)c1ccc(C(=O)N[C@@H](CCC(=O)O)C(=O)O)cc1 | 117% (inactive)
N=C1Sc2ccccc2C2=NCCCN12 | 118% (inactive)
CCCC(=O)NCCc1c2n(c3ccc(OC)cc13)Cc1ccccc1-2 | 89.8% (inactive)
Oc1ccc(Cn2cc[nH]c2=S)cc1 | 102% (inactive)
O=C(Nc1ccccc1)c1cc([N+](=O)[O-])ccc1Cl | 115% (inactive)
COc1[nH]c2ccc(F)cc2c1C(=O)OCC1CCN(CCNS(C)(=O)=O)CC1 | 124% (inactive)
NC(=O)c1cn(Cc2c(F)cccc2F)nn1 | 117% (inactive)
C[C@]12CCC(=O)C=C1CC[C@@H]1[C@@H]2C(=O)C[C@@]2(C)[C@H]1CC[C@]2(O)C(=O)CO | 105% (inactive)
Nc1ncnc2c1ncn2[C@@H]1O[C@H](COP(=O)(O)OP(=O)(O)OP(=O)(O)OP(=O)(O)OC[C@@H]2O[C@H](n3cnc4c(N)ncnc43)C(O)[C@@H]2O)[C@H](O)C1O (stereo not given in full) | 91.8% (inactive)
C[N+](C)(C)CCOC(=O)CCC(=O)OCC[N+](C)(C)C | 123% (inactive)
COc1cc(C(O)CO)ccc1OS(=O)(=O)O (stereo not given) | 99.3% (inactive)
CCCc1c(-c2ccc(O)cc2)nn(-c2ccc(O)cc2)c1-c1ccc(O)cc1 | 102% (inactive)
Brc1c(Br)c(Br)c2[nH]cnc2c1Br | 110% (inactive)
